PubChem BioAssay (NCATS)
Inconclusive results are not listed. Calls of active or inactive are those of the source. The call rests on the fitted dose curve; in most records, active means well fitted cell-killing curve with a large enough effect; inconclusive means small, poorly fitted or top-dose-only effect, or effect the other way; inactive means no such curve, though single readings can be large or run the other way.

Legend:
[1] = Quantitative High-Throughput drug screen in 47 multiple myeloma cell lines against the NCATS MIPE library collection: LP1_DSMZ cell viability assay (AID 1918982); further: nearly all actives have a fitted effect of over 35% in size
In short: (§1)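 Inhibition of viability over 48 h was scored by ATP content (CellTiter-Glo) in 500-cell wells. Zero and full viability were defined by media-only and DMSO-only wells.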

[2] = Quantitative High-Throughput drug screen in 47 multiple myeloma cell lines against the NCATS MIPE library collection: KMS28PE_JCRB cell viability assay (AID 1918983); further: nearly all actives have a fitted effect of over 35% in size
In short: as §1

[3] = Quantitative High-Throughput drug screen in 47 multiple myeloma cell lines against the NCATS MIPE library collection: L363_DSMZ cell viability assay (AID 1918984); further: nearly all actives have a fitted effect of over 40% in size
In short: as §1

[4] = Quantitative High-Throughput drug screen in 47 multiple myeloma cell lines against the NCATS MIPE library collection: KMS34_JCRB cell viability assay (AID 1918985); further: nearly all actives have a fitted effect of over 40% in size
In short: as §1

[5] = Quantitative High-Throughput drug screen in 47 multiple myeloma cell lines against the NCATS MIPE library collection: OCIMY7_PLB cell viability assay (AID 1918987); further: nearly all actives have a fitted effect of over 65% in size
In short: as §1

[6] = Quantitative High-Throughput drug screen in 47 multiple myeloma cell lines against the NCATS MIPE library collection: OCIMY5_PLB cell viability assay (AID 1918988); further: nearly all actives have a fitted effect of over 65% in size
In short: as §1

[7] = Quantitative High-Throughput drug screen in 47 multiple myeloma cell lines against the NCATS MIPE library collection: OPM1_PLB cell viability assay (AID 1918989); further: nearly all actives have a fitted effect of over 40% in size
In short: as §1

[8] = Quantitative High-Throughput drug screen in 47 multiple myeloma cell lines against the NCATS MIPE library collection: SKMM1_PLB cell viability assay (AID 1919863); conditions: SKMM1 myeloma viability, CellTiter-Glo ATP, 48 h; viability: hits give low values; further: nearly all actives have a fitted effect of over 35% in size
In short: as §1

[9] = Quantitative High-Throughput drug screen in 47 multiple myeloma cell lines against the NCATS MIPE library collection: XG6_PLB cell viability assay (AID 1919865); further: nearly all actives have a fitted effect of over 40% in size
In short: as §1

[10] = Quantitative High-Throughput drug screen in 47 multiple myeloma cell lines against the NCATS MIPE library collection: U266_ATCC cell viability assay (AID 1919864); further: nearly all actives have a fitted effect of over 35% in size
In short: as §1

Measured: Potency
Potency means the concentration at half of the fitted maximal effect.

CC(C)c1ccc(Cn2ccc3c4c(N)nc(NC5CC5)nc4ccc32)cc1
active: [1] 4.69 µM | [2] 9.35 µM | [3] 0.469 µM | [4] 3.32 µM | [5] 1.66 µM | [6] 2.35 µM | [7] 1.87 µM | [8] 11.8 µM | [9] 5.26 µM

COc1cc2c(NC3CCN(C(C)C)CC3)nc(C3CCCCC3)nc2cc1OCCCN1CCCC1
active: [1] 5.26 µM | [2] 16.6 µM | [3] 5.26 µM | [4] 5.26 µM | [5] 16.6 µM | [6] 6.62 µM | [7] 3.32 µM | [10] 2.96 µM | [9] 2.64 µM

CC[C@H]1CN2CCc3cc(OC)c(OC)cc3[C@H]2C[C@@H]1C[C@@H]1NCCc2cc(OC)c(OC)cc21
active: [1] 0.332 µM | [2] 0.296 µM | [3] 0.059 µM | [4] 0.132 µM | [5] 0.526 µM | [6] 0.187 µM | [7] 0.235 µM | [9] 0.105 µM

CCN(CC)CCNC(=O)c1ccc2nc(-c3ccccc3)c(-c3ccc(CN4CCC(n5c(=O)[nH]c6ccccc65)CC4)cc3)nc2c1
active: [1] 18.7 µM | [2] 23.5 µM | [3] 0.418 µM | [4] 20.9 µM | [5] 1.05 µM | [6] 10.5 µM | [7] 0.743 µM | [8] 20.9 µM | [10] 8.33 µM | [9] 0.296 µM

COc1cccc2c(NCc3ccccc3)nc(-n3c(N)nc4ccccc43)nc12
active: [1] 9.35 µM | [2] 8.33 µM | [3] 1.32 µM | [4] 6.62 µM | [5] 2.96 µM | [6] 7.43 µM | [7] 5.26 µM | [8] 7.43 µM | [10] 5.9 µM | [9] 2.09 µM

CCc1c2c(nc3ccc(O)cc13)-c1cc3c(c(=O)n1C2)COC(=O)[C@]3(O)CC
active: [1] 0.662 µM | [2] 0.166 µM | [3] 0.59 µM | [4] 0.264 µM | [5] 0.001 µM | [6] 1.18 µM | [7] 0.935 µM | [8] 0.469 µM | [10] 0.743 µM

C=CC(=O)Nc1cc2c(Nc3ccc(F)c(Cl)c3)ncnc2cc1C#CC(C)(C)N1CCN(C)CC1
active: [1] 9.35 µM | [2] 0.833 µM | [3] 1.48 µM | [4] 5.26 µM | [5] 0.469 µM | [6] 0.935 µM | [7] 0.833 µM | [8] 13.2 µM | [10] 1.05 µM | [9] 0.296 µM

COc1cc2c(Oc3ccc(NC(=O)C4(C(=O)Nc5ccc(F)cc5)CC4)cc3F)ccnc2cc1OCCCN1CCOCC1
active: [1] 16.6 µM | [2] 4.18 µM | [3] 2.96 µM | [4] 10.5 µM | [5] 0.264 µM | [6] 5.9 µM | [7] 4.18 µM | [10] 20.9 µM | [9] 5.26 µM

O=C(Nc1cn[nH]c1-c1nc2ccc(CN3CCOCC3)cc2[nH]1)NC1CC1
active: [1] 4.69 µM | [2] 7.43 µM | [3] 2.64 µM | [4] 0.418 µM | [5] 0.332 µM | [6] 4.18 µM | [7] 1.66 µM | [8] 10.5 µM | [10] 2.35 µM | [9] 0.743 µM

Nc1nc(Nc2ccc(S(N)(=O)=O)cc2)nn1C(=O)c1c(F)cccc1F
active: [1] 8.33 µM | [2] 8.33 µM | [3] 2.96 µM | [4] 8.33 µM | [5] 3.32 µM | [6] 7.43 µM | [7] 7.43 µM | [8] 10.5 µM | [10] 7.43 µM | [9] 2.35 µM

Cc1ccc(C(N)=O)cc1Nc1nccc(-c2cn(C(C)C)c3cnccc23)n1
active: [1] 8.33 µM | [2] 13.2 µM | [3] 2.64 µM | [4] 6.62 µM | [5] 0.935 µM | [6] 7.43 µM | [7] 7.43 µM | [8] 16.6 µM | [9] 2.64 µM

COc1cc2c(Oc3ccc(-c4cnc(Nc5ccc(F)cc5)n(C)c4=O)cc3F)ccnc2cc1OCCCN1CCOCC1
active: [1] 11.8 µM | [2] 11.8 µM | [3] 0.833 µM | [4] 18.7 µM | [5] 7.43 µM | [6] 14.8 µM | [7] 6.62 µM | [8] 29.6 µM | [10] 20.9 µM | [9] 3.32 µM

CC=C1NC(=O)[C@H]2CSSCCC=C[C@H](CC(=O)N[C@H](C(C)C)C(=O)N2)OC(=O)[C@H](C(C)C)NC1=O
active: [1] 0.0118 µM | [2] 0.0209 µM | [3] 0.0066 µM | [4] 0.0264 µM | [5] 0.059 µM | [6] 0.0066 µM | [7] 0.0132 µM | [8] 0.0418 µM | [10] 0.0372 µM | [9] 0.0235 µM

Cc1ccc(-c2ncn(-c3ccc(Nc4nccc(-c5cccc(N6CCOCC6)c5)n4)cc3)n2)cn1
active: [1] 0.132 µM | [2] 0.148 µM | [3] 0.0743 µM | [4] 0.166 µM | [5] 0.132 µM | [6] 0.0526 µM | [7] 0.0833 µM | [10] 0.132 µM | [9] 0.132 µM

CNC(=O)c1nn(C)c2c1C(C)(C)Cc1cnc(Nc3ccc(N4CCN(C)CC4)cc3)nc1-2
active: [1] 5.9 µM | [2] 4.18 µM | [3] 0.662 µM | [4] 1.48 µM | [5] 1.32 µM | [6] 1.18 µM | [7] 1.66 µM | [8] 9.35 µM | [10] 0.935 µM | [9] 2.96 µM

CN(C)CC(C)(C)CNc1nn2c(-c3ccccc3)nnc2cc1C1CCC1
inactive: [1]

O=C(Nc1ncc(-c2cc(C(F)F)nn2-c2c(Cl)cccc2Cl)s1)C1CC1
active: [1] 1.05 µM | [2] 0.935 µM | [3] 0.235 µM | [4] 0.264 µM | [5] 0.166 µM | [6] 0.296 µM | [7] 0.418 µM | [8] 0.332 µM | [10] 2.96 µM | [9] 0.187 µM

Cc1cc(C(=O)N2CCN(c3cccc(Cl)c3)CC2)n(-c2ccccc2)n1
active: [1] 5.26 µM | [2] 1.87 µM | [3] 0.132 µM | [4] 1.05 µM | [5] 0.059 µM | [6] 0.187 µM | [7] 5.26 µM | [10] 20.9 µM | [9] 0.118 µM

CC1(C)OC2=C(C(=O)c3ccccc3C2=O)[C@H](NCc2ccccc2)[C@H]1O
active: [1] 4.69 µM | [2] 6.62 µM | [3] 2.09 µM | [4] 4.18 µM | [5] 1.32 µM | [6] 3.32 µM | [7] 2.35 µM | [8] 7.43 µM | [10] 2.64 µM | [9] 0.935 µM

CCC[C@H](NC(=O)C(C#N)=Cc1cccc(Br)n1)c1ccccc1
active: [1] 5.26 µM | [2] 2.96 µM | [3] 7.43 µM | [4] 4.69 µM | [5] 0.526 µM | [6] 2.09 µM | [7] 0.935 µM | [10] 5.9 µM | [9] 2.35 µM

CN1CCN(Cc2ccc(NC(=O)Nc3ccc(Oc4cc(NC(=O)C5CC5)ncn4)cc3)cc2C(F)(F)F)CC1
active: [1] 0.372 µM | [2] 0.372 µM | [4] 0.332 µM | [5] 0.526 µM | [6] 0.332 µM | [7] 0.166 µM | [8] 0.332 µM | [10] 0.418 µM | [9] 0.148 µM
inactive: [3]

C1=CCOCc2cc(ccc2OCCN2CCCC2)Nc2nccc(n2)-c2cccc(c2)OCC1
active: [1] 2.64 µM | [2] 3.72 µM | [3] 0.743 µM | [4] 2.35 µM | [5] 1.18 µM | [6] 2.35 µM | [7] 3.32 µM | [8] 9.35 µM | [10] 5.26 µM | [9] 1.87 µM

COc1ccc(F)c(F)c1C(=O)c1cnc(NC2CCN(S(C)(=O)=O)CC2)nc1N
active: [1] 2.96 µM | [2] 2.35 µM | [3] 1.32 µM | [4] 1.32 µM | [5] 1.66 µM | [6] 1.32 µM | [7] 1.87 µM | [8] 2.96 µM | [10] 2.64 µM | [9] 1.05 µM

O=C(c1ccc(Nc2nccc(-c3cc4ccccc4s3)n2)cc1)N1CCC(N2CCCC2)CC1
active: [1] 20.9 µM | [2] 16.6 µM | [3] 1.48 µM | [4] 11.8 µM | [5] 2.35 µM | [6] 8.33 µM | [7] 5.26 µM | [8] 23.5 µM | [10] 14.8 µM | [9] 1.87 µM

COc1ccc(-c2cc3c(C)nc(N)nc3n(C3CCC(OCCO)CC3)c2=O)cn1 (stereo not drawn)
active: [1] 0.0148 µM | [2] 0.0332 µM | [3] 0.0105 µM | [4] 0.0743 µM | [5] 0.118 µM | [6] 0.0833 µM | [7] 0.0469 µM | [8] 0.0132 µM | [10] 0.264 µM | [9] 0.0662 µM

CC[C@@]1(O)C(=O)OCc2c1cc1n(c2=O)Cc2cc3cc(O)ccc3nc2-1
active: [1] 2.64 µM | [2] 0.469 µM | [3] 0.935 µM | [4] 1.18 µM | [5] 0.0105 µM | [6] 1.66 µM | [7] 2.96 µM | [8] 1.32 µM | [10] 2.96 µM | [9] 0.0132 µM

O=C(O)c1ccc2cc(-c3ccc(O)c(C45CC6CC(CC(C6)C4)C5)c3)ccc2c1
active: [1] 20.9 µM | [2] 3.32 µM | [3] 0.833 µM | [4] 13.2 µM | [5] 0.105 µM | [6] 2.96 µM | [8] 4.18 µM | [9] 0.132 µM

CC(C)CC(=O)Nc1n[nH]c2c1CN(C(=O)C1CCN(C)CC1)C2(C)C
active: [1] 1.87 µM | [2] 1.18 µM | [3] 0.833 µM | [4] 1.18 µM | [5] 1.66 µM | [6] 1.32 µM | [7] 2.09 µM | [8] 4.69 µM | [9] 0.935 µM
